HT1080 IDH1KD tx – HT-1080 IDH1 knockdown cell toxicity (counter line) | HT-1080 IDH1 knockdown viability, ATP luminescence, 48 h | Potency, µM (doses to about 46.1 µM), hits mostly cytotoxic | 360,000 tested, 2% active
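% activity derives from luminescence (CellTiter-Glo), normalised to DMSO and no-cell wells. HT-1080-IDH1KD cells, 750/well, had 48 h compound exposure at 37 °C.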
DT40 TDP1 CPT – growth inhibition of DT40 Tdp1-/-;hTDP1 cells with camptothecin (screen for TDP1 inhibitors); 420,000 tested, 12% active; AID 686979; Potency, µM (series often up to 46.2 µM), most hits filed as inhibitors; chicken DT40 Tdp1-/-;hTDP1 cells + 20 nM CPT, ATP luminescence, 48 h; further: nearly all actives have a fitted effect of over 55% in size
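Cell growth measured by CellTiter-Glo luminescence after a minimum 48 h, 37 C compound exposure with 20 nM CPT in Tdp1-knockout DT40 cells stably expressing hTDP1, seeded 400/well; qHTS titration format.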
TDP1 cell noCPT – qHTS for Inhibitors of human tyrosyl-DNA phosphodiesterase 1 (TDP1): qHTS in cells in absence of CPT; DT40 Tdp1-/- hTDP1 cells, no CPT, ATP luminescence, 48 h; Potency, µM (highest dose often 46.2 µM), most hits filed as inhibitors; 420,000 tested, 15% active; AID 686978, 2013; further: nearly all actives have a fitted effect of over 55% in size
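Chicken DT40 Tdp1-/- cells complemented with human TDP1, screened without camptothecin (DMSO vehicle only), 400 cells/well. Compounds pin-transferred, cells incubated at 37 °C for at least 48 hr. Growth read as ATP-dependent luminescence (CellTiter-Glo, 30 min at RT).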
HT1080NT lethal – kills 2HG-producing HT-1080-NT fibrosarcoma cells; 360,000 tested, 1.6% active; HT-1080-NT fibrosarcoma viability, CellTiter-Glo ATP luminescence, 48 h; AID 686970; Potency, µM (series often up to 46.1 µM), hits mostly cytotoxic;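 further: NT is the 2HG producing partner of a matched IDH1 knockdown line; nearly all actives have a fitted effect of over 55% in size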
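Compounds were tested in concentration-response format on HT-1080-NT cells for 48 hours at 37 degrees C. Cell viability came from CellTiter-Glo luminescence; curves were classified by r2, response magnitude and activity.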
IL-1B inflam inh – inflammasome signaling inhibition, IL-1 beta readout; THP-1 LPS/ATP IL-1B secretion, AlphaLISA, 16 h; active compounds read low; activity change, % at 57.5 µM; 360,000 tested, 4.7% active; AID 743279; in the data active means activity change below about -50%; inconclusive means mostly about -30% to -49%
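THP-1 cells pretreated 1 hr with compounds (up to 57.5 uM final), then stimulated with LPS (250 ng/mL final) plus ATP (1.25 mM final); secreted IL-1B measured by AlphaLISA after 16 hr, decreased signal indicating inhibition.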
Each line names hits and unclear results; the compound was inactive in the other large screens. An excerpt weighted towards active compounds, which were near 19% of everything screened. Unless noted, the call rests on the fitted dose curve; in most records, active means well fitted curve in the direction sought with a large enough effect; inconclusive means small, poorly fitted or top-dose-only effect, or another doubt; inactive means no such curve, though single readings can be large; an effect the other way counts as inactive or inconclusive.

COc1ccc(C(=O)Nc2ccccc2C(=O)N/N=C/c2ccco2)cc1	HT1080 IDH1KD tx inconclusive, TDP1 cell noCPT inconclusive, HT1080NT lethal 9.2µM
CCc1ccccc1NC(=O)CSc1nc2ccccc2nc1N1CCOCC1	TDP1 cell noCPT inconclusive
CCNC(=S)N1CCc2cc(OC)c(OC)cc2C1COc1ccc(F)cc1 (stereo not given)	IL-1B inflam inh -61
CC1CCN(S(=O)(=O)c2ccc3c(ccn3CCC(=O)NCc3ccccc3F)c2)CC1	DT40 TDP1 CPT 16µM, TDP1 cell noCPT inconclusive (no result: HT1080 IDH1KD tx, HT1080NT lethal, IL-1B inflam inh)
Cc1cc(C)c(S(=O)(=O)N2CCCC(C(=O)NC3CCCC3)C2)c(C)c1 (stereo not given)	DT40 TDP1 CPT inconclusive, TDP1 cell noCPT 21µM
Cc1cc(=O)[nH]c(SCC(=O)NC(c2ccccc2)c2ccccc2)n1	TDP1 cell noCPT inconclusive
CCC(=O)N1CCN=C1SCc1ccccc1	none
C=CC(c1ccccc1)C(C(=O)c1ccccc1)N(C)C (stereo not given)	DT40 TDP1 CPT inconclusive
CC1CCCCN1c1cc2c(cc1F)c(=O)c(S(=O)(=O)c1ccccc1)cn2Cc1ccccc1 (stereo not given)	DT40 TDP1 CPT 8.2µM, TDP1 cell noCPT 8.2µM (no result: HT1080 IDH1KD tx, HT1080NT lethal, IL-1B inflam inh)
CCN(C(=O)C1CCCN1S(=O)(=O)c1ccc2c(c1)n(C)c(=O)c(=O)n2C)c1ccccc1 (stereo not given)	none
COc1cc(OC)c(NC(=O)c2ccoc2C)cc1Cl	HT1080 IDH1KD tx inconclusive, DT40 TDP1 CPT 15µM, TDP1 cell noCPT inconclusive
COCCN(CC(=O)Nc1cccc(C)c1C)C(=O)C1(c2ccccc2)CC1	none
Cc1ccc(NC(=O)c2cc(S(=O)(=O)N3CCc4ccccc43)cn2C)c(Cl)c1	DT40 TDP1 CPT inconclusive, TDP1 cell noCPT 12µM (no result: HT1080 IDH1KD tx, HT1080NT lethal, IL-1B inflam inh)
COc1cc(OC)cc(C(=O)N[C@H](C(=O)NC2CCCc3ccccc32)C(C)C)c1 (stereo not given in full)	DT40 TDP1 CPT inconclusive, TDP1 cell noCPT 16µM
C[C@@]12C(=O)Nc3ccc(F)cc3C(=O)N1[C@H]1c3cc(Br)ccc3OC[C@@H]1[C@@H]2c1ccccc1	HT1080 IDH1KD tx inconclusive, DT40 TDP1 CPT inconclusive, TDP1 cell noCPT 23µM, HT1080NT lethal inconclusive
Cc1ccc([N+](=O)[O-])cc1NC(=O)c1ccccc1	none
CCn1nc(NC(=O)C2CCCO2)c2cc3cc(C)ccc3nc21 (stereo not given)	none
O=C(NCc1ccco1)C1CCCN1C(=O)Nc1ccccc1Cl (stereo not given)	none
O=c1cc(CO)oc(CN2CCN(c3cccc(C(F)(F)F)c3)CC2)c1O	DT40 TDP1 CPT inconclusive, TDP1 cell noCPT inconclusive
CC(C)NC(=O)N(O)C1N(C(C)C)C(=O)N(Cc2ccc3c(c2)OCO3)C1(C)C (stereo not given)	none
CC/C(=N/NC(=O)c1ccc2c(c1)OCO2)c1ccccc1O	HT1080 IDH1KD tx 23.1µM, DT40 TDP1 CPT 6.51µM, TDP1 cell noCPT 3.66µM
CCCCCN(C(=O)CCC(=O)OCc1cccc(Br)c1)c1c(N)n(CCCC)c(=O)[nH]c1=O	DT40 TDP1 CPT inconclusive, TDP1 cell noCPT 14.6µM
Nc1ccccc1NC(=O)c1ccccc1	DT40 TDP1 CPT 20.6µM, TDP1 cell noCPT 18.4µM
Cc1ccc(C(=O)Nc2nc3ccc(S(C)(=O)=O)cc3s2)o1	HT1080 IDH1KD tx inconclusive, DT40 TDP1 CPT 10µM, TDP1 cell noCPT 12µM, HT1080NT lethal 21µM
Cc1ccc(C2(C)NC(=O)N(CC(=O)NCCN3C(=O)S/C(=C\c4cccnc4)C3=O)C2=O)cc1 (stereo not given)	DT40 TDP1 CPT inconclusive
O=C(/C=C\Nc1ccc(Br)cc1)c1cccnc1	none
Cc1ccc2nc(-c3ccc(NC(=O)C(C)N4C(=O)c5ccccc5C4=O)cc3)sc2c1 (stereo not given)	none
COc1cccc(CNC(=S)Nc2cccc(Cl)c2C)c1	TDP1 cell noCPT inconclusive
Cc1cccc(CN2CCN(CC(=O)Nc3c(C)cccc3C)S2(=O)=O)c1	DT40 TDP1 CPT inconclusive, TDP1 cell noCPT 16.4µM (no result: HT1080 IDH1KD tx, HT1080NT lethal, IL-1B inflam inh)
Cc1nn(C)c(C(=O)Nc2ccc(S(=O)(=O)NC34CC5CC(CC(C5)C3)C4)cc2)c1Br	HT1080 IDH1KD tx inconclusive, DT40 TDP1 CPT 21µM, TDP1 cell noCPT 23µM, HT1080NT lethal inconclusive
COc1ccc(NC(=O)N(C)C[C@H]2Oc3c(NC(=O)Nc4ccc(C(F)(F)F)cc4)cccc3C(=O)N([C@H](C)CO)C[C@@H]2C)cc1	HT1080 IDH1KD tx inconclusive, DT40 TDP1 CPT 16µM, TDP1 cell noCPT 13µM, HT1080NT lethal inconclusive, IL-1B inflam inh inconclusive
Nc1nc2c(ncn2[C@@H]2O[C@H](COP(=O)(O)OP(=O)(O)O)[C@@H](O)[C@H]2O)c(=O)[nH]1	none (no result: HT1080 IDH1KD tx, HT1080NT lethal, IL-1B inflam inh)
COc1cc(O)cc2c1[C@@H]1Oc3c(ccc(O)c3CC=C(C)C)[C@@H]1CO2	DT40 TDP1 CPT 18µM, TDP1 cell noCPT 23µM
COc1ccc(S(=O)(=O)N(C)C[C@H]2Oc3c(NC(=O)CCC(F)(F)F)cccc3C(=O)N([C@H](C)CO)C[C@@H]2C)cc1	none
O=C(NN=C(c1ccccc1)c1ccccn1)c1ccccc1	HT1080 IDH1KD tx inconclusive, DT40 TDP1 CPT 1.03µM, TDP1 cell noCPT 0.92µM, IL-1B inflam inh -98.7
Cc1cccnc1C(NC(=O)C1CCN(CCOc2ccc(F)cc2)CC1)c1ccc(Cl)cc1 (stereo not given)	HT1080 IDH1KD tx 16.4µM, DT40 TDP1 CPT inconclusive, TDP1 cell noCPT 16.4µM, HT1080NT lethal inconclusive, IL-1B inflam inh -69.3
Cc1nc(N2CCCCCC2)c2ccccc2n1	DT40 TDP1 CPT inconclusive, TDP1 cell noCPT 21µM
